Screening results (PubChem BioAssay)
WT yeast gro inh – growth inhibition of WT yeast, mitochondrial fusion screen; AID 1362; inhibition, % at 10 µM; 190,000 compounds, 2.1% hits; mitochondrial fusion phenotypic screen, WT strain; in the data active = inhibition above about 58%; tested in S. cerevisiae
Lmaj promast – Leishmania major promastigote growth inhibition | Leishmania major promastigotes, resazurin fluorescence viability | inhibition, % at 10 µM | AID 1063 | 200,000 compounds, 9% hits; in the data active = inhibition above about 50%;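 also: promastigotes grown with compound for 44 hours at 28 °C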
Arbovirus anti – blocks arbovirus infection. 200,000 compounds, 0.37% hits. inhibition, % at 10 µM. arbovirus infection cell-based antiviral screen; in the data active = inhibition above about 30%
CHOP inh – CHOP inhibition in unfolded protein response; AID 2732; inhibition, % at 10 µM; 220,000 compounds, 3.8% hits; CHO-K1 CHOP-promoter luciferase, tunicamycin-induced, 15-18 h;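 active = compounds that reduced the stress-induced luciferase reporter signal by more than about 70% of percent inhibition, limit read from the data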;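 also: 0% = tunicamycin plus vehicle and 100% = wells without tunicamycin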
L major 1uM – inhibitors of Leishmania major promastigote growth, repeat at 1 uM | shares compounds with Lmaj promast | L. major promastigote growth, resazurin fluorescence, 48 h | inhibition, % at 1 µM | 1,100 compounds, 13% hits;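 active = inhibition above about 50% in both repeat tests, limit read from the data; inconclusive = one repeat under the set limit, the other over it; inactive = both repeats under the set limit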
An asterisk follows results filed as active; u = inconclusive; x = no result shown. The list is not random: actives were taken first. Their share in the collection is about 12%.

SMILES	WT yeast gro inh	Lmaj promast	Arbovirus anti	CHOP inh	L major 1uM
Cn1ccnc1SCc1cn2cc(Br)ccc2n1	6	82*	-1	14	-1
CCC(C)N(C)C1CCN(C(=S)Nc2cccc(OC)c2)CC1 (centres undefined)	4	11	-1	18	x
CCOc1ccc(/C(O)=C2/C(=O)C(=O)N(CC3CCCO3)C2c2cccs2)cc1 (centres undefined)	1	-8	4	-20	x
O=C(/C=C/c1cccc([N+](=O)[O-])c1)NCCN1C(=O)S/C(=C\c2cccnc2)C1=O	-16	60*	-3	-20	6
COc1ccccc1N1CCN(C2CCN(C(=O)c3cccc(F)c3)CC2)CC1	-7	82*	-1	49	-17
Cc1nn(-c2ccccc2)c2c1C(O)n1c(nc3ccccc31)S2 (centres undefined)	-9	58*	7	0	-7
CC(C)=N/N=C(\c1cccc([N+](=O)[O-])c1)C12CN3CN(CN(C3)C1)C2	-5	51*	8	17	-11
CCOC(=O)NC(=O)CSc1nc2ccccc2[nH]1	12	-6	-1	1	x
Cc1ccc(NNC(=O)C(O)(c2cccc(C(F)(F)F)c2)c2cccc(C(F)(F)F)c2)cc1	83*	70*	-26	107*	-9
CCOC(=O)c1c(C)n(C)c2cc(-c3cccc(C(F)(F)F)c3)c(O)cc12	3	3	-1	23	x
CC(=NCCCn1ccnc1)c1c(C)[nH]n(-c2ccc([N+](=O)[O-])cc2)c1=O	8	20	-6	3	x
O=C(NCc1ccc(N2CCCC2=O)cc1)c1cn(CCc2ccccc2)nn1	8	56*	-2	15	19
COc1cc(N/N=C(\C)c2ccc(O)c(C)c2)nc(-c2ccccc2)n1	92	9	-36	-3	x
CCc1ccc2oc(-c3ccc(OC)cc3)cc(=Nc3c(C)n(C)n(-c4ccccc4)c3=O)c2c1	4	90*	-18	6	1
CCOC(=O)COc1ccc(/C=C2/SC(=Nc3ccccc3)N(Cc3cccnc3)C2=O)cc1OC	9	60*	12	-12	-8
C#CCOC(=O)c1ccc(-n2cncn2)nc1	0	-5	6	20	x
CNCCCOc1cccc(OC(C)C)c1	-9	1	-6	52	x
CCC(C)NCCOc1ccc(Br)cc1 (centres undefined)	2	82*	-4	22	-7
OCCN(Cc1ccccc1)C(=S)NC1CCCCC1	5	-4	2	14	x
c1ccc2c(c1)CCOC2CNCCCN1CCCCC1 (centres undefined)	-18	56*	-14	9	-5
CCOc1ccccc1NC(=O)C(Sc1nnnn1C)c1ccccc1 (centres undefined)	3	6	-3	7	x
COc1ccc(C(=O)Nc2cc(C)on2)cc1	9	-3	-4	-31	x
Cc1cc(-c2ccccc2C(=O)NC2CCCCC2)on1	x	x	x	14	x
N#Cc1ccc(NC(=S)Nc2ccccc2)cc1	19	62*	-7	-5	0
Clc1ccc2[nH]c3c(c2c1)CCc1cn[nH]c1-3	25	54*	-26	87*	-9
SMILES	WT yeast gro inh	Lmaj promast	Arbovirus anti	CHOP inh	L major 1uM
Clc1ccc(CO/N=C2\CCCc3nonc32)c(Cl)c1	26	-11	1	34	x
O=C(O)[C@@H]1Cc2ccccc2N1	x	x	x	25	x
Cc1c(Cl)sn(-c2ccc(Cl)cc2)c1=O	94	101*	-27	95*	100*
NC(=S)N/N=C1\CCOc2ccc(F)cc21	x	x	x	22	x
Cc1ccc(C(C[N+](=O)[O-])n2nc(C)cc2C)cc1 (centres undefined)	-12	100*	-6	-28	36
C=C(C)c1cccc(C(C)(C)NC(=O)N(C)C2CCN(C)CC2)c1	17	98*	2	6	2
COc1ccc(C(=O)O/N=C(\N)Cc2ccc(Cl)cc2)cc1OC	7	66*	12	41	-4
CCOC(=O)C1CCCN(c2ccc(NC(=O)c3snc4c(=O)[nH]cnc34)cc2)C1 (centres undefined)	-10	76*	26	51	14
COc1ccc(Cn2c(-c3ccc(OC)cc3)nc3ccccc32)cc1	55	62*	-19	4	63*
CC(=O)N=c1c(C#N)cc2c(=O)n3ccccc3nc2n1CCCOC(C)C	x	x	x	-12	x
Cc1cccc(/C=N/NC(=O)c2cc(-c3cccnc3)nc3ccccc23)c1	12	26	-6	24	x
Cc1ccc(C)c(NC(=O)c2ccccc2NC(=O)C2CCCO2)c1 (centres undefined)	6	13	-4	2	x
Cc1oc2c(CN3CCCC3)c(O)ccc2c(=O)c1-c1ccc(Br)cc1	2	99*	4	x	-5
Cc1onc(-c2c(Cl)cccc2Cl)c1C(=O)N1CCCc2ccccc21	11	92*	-16	2	-20
CCCCNS(=O)(=O)c1ccc2nc(-c3cccnc3)cc(C(=O)NC3CC3)c2c1	1	0	-9	-12	x
Cc1cc(C)c2c(CC(=O)N(CCC#N)Cc3cccnc3)coc2c1	11	81*	5	-12	9
CCOC(=O)c1sc(NC(=O)COC(=O)C(CCSC)NC(C)=O)nc1C (centres undefined)	5	6	-2	-16	x
Nc1ccc(Nc2ccccc2N)cc1	36	99*	-19	-108	0
Cc1cc(OC(=O)C(c2ccccc2)c2ccccc2)c([N+](=O)[O-])c(=O)[nH]1	-6	58*	6	-1	-17
COc1ccc(/C=N/NC(=O)c2cccc([N+](=O)[O-])c2)cc1OS(=O)(=O)c1ccc(C)cc1	8	87*	-14	29	-23
O=C(NCCc1c[nH]c2ccccc12)/C(=C\c1cccnc1)NC(=O)c1ccco1	2	61*	5	-8	-2
CCC(C)C(NC(=O)C1CCC(C)CC1)C(=O)NC1CCN(Cc2ccccc2)CC1 (centres undefined)	2	-8	1	12	x
Cc1ccc(CNC(=O)CCc2nnc(Cc3ccc(-c4ccccc4)cc3)o2)o1	-4	-6	4	44	x
O=C(NCc1ccccc1)C(=O)NCC(c1ccco1)N1CCN(c2ccccc2F)CC1 (centres undefined)	23	12	-7	31	x
NC(=O)c1ccc(NC(=O)COC(=O)/C=C/c2ccc3c(c2)OCO3)cc1	x	x	x	0	x
SMILES	WT yeast gro inh	Lmaj promast	Arbovirus anti	CHOP inh	L major 1uM
Cc1ccc(COc2ccsc2-c2n[nH]c(=S)n2C)cc1	-17	-6	-16	-26	x
Cc1onc(-c2ccccc2)c1C(=O)Nc1sc2c(c1C(N)=O)CCC2	33	24	-5	25	x
O=C(/C=C/Nc1ccc(S(=O)(=O)Nc2ncccn2)cc1)c1cccs1	x	x	x	15	x
Nn1cnnc1SCC(=O)Nc1ccc(C2CCCCC2)cc1	16	-1	2	6	x
Oc1ccc(Cl)cc1C1=NCCNC(C(F)(F)C(F)F)=C1	4	76*	5	13	-18
C#Cc1ccc(CN2CCN(Cc3ccsc3)C(CCO)C2)cc1 (centres undefined)	-18	-4	-14	3	x
O=C(Cc1ccccc1)Nc1cc(C(=O)c2ccccc2)ccc1N1CCOCC1	5	97*	5	37	-4
